# Reference: the supplement of paper PMC3334620
# Over roughly 33,000 sequences, “E-score (-0.5 to 0.5)” has its median near -0.036; the highest 2% begin near 0.37. This is one part of a sample in which the highest values are shown more often than they occur.
# Biological target: T1, Yer064c (UniProt P40041)
# T1 sequence: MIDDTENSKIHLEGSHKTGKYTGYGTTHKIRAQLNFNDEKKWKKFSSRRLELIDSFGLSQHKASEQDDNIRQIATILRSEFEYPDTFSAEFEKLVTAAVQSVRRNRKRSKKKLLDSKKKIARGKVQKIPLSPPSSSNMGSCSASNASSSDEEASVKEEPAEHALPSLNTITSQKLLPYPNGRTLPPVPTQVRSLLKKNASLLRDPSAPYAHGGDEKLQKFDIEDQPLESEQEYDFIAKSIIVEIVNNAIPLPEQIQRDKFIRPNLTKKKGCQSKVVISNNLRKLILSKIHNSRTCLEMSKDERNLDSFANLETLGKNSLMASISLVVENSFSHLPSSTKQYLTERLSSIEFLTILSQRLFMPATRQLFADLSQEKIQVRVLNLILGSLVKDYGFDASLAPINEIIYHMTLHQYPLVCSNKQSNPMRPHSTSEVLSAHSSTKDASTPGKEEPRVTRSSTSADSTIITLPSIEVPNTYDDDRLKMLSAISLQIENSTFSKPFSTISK
# Assay: PBM E-score (8-mer binding enrichment) (E-score (-0.5 to 0.5)); higher = stronger / more preferred TF binding
# Conditions: protein concentration: 200 nM; construct: GST-full length
# Procedure: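 Universal 'all 10-mer' protein binding microarrays (Agilent AMADID 015681) probed with GST-tagged S. cerevisiae TFs (full-length or DBD) made by in vitro transcription/translation (PURExpress), about 100-200 nM. Bound TF was detected with fluorescent anti-GST. Each ungapped 8-mer (which stands for itself and its reverse complement) is scored by the PBM enrichment score (E-score), a modified Wilcoxon-Mann-Whitney statistic from -0.5 to +0.5, computed with the Universal PBM Analysis Suite. Scale: above 0.35 generally sequence-specific binding.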
row,Sequence,PBM E-score
1,CGTCATGC,-0.173
2,ACTGTGAT,0.165
3,ACGGAGTC,0.431
4,ACTAAGTC,0.376
5,CAGAATCA,0.349
6,AGTAATCA,0.415
7,CCTACGAA,-0.211
8,CAGTCATC,0.467
9,CTCTAGGA,0.0144
10,AAAGAGTA,0.0885
11,TATTCAGA,0.0473
12,GTTTGCTA,0.0898
13,CAGAGGGA,-0.199
14,CATCGCAC,-0.211
15,ATCAGTCC,0.0464
16,GCTGACGA,0.129
17,AAACATTG,-0.0364
18,ATCTCTAA,0.0574
19,GGCAACTA,-0.0239
20,CAAGACTG,0.175
21,AGCAGAAA,-0.0226
22,CATCATCG,0.125
23,CAGGACCC,-0.208
24,GCGAATCC,-0.066
25,AACTCCCC,0.0421

row,Sequence,PBM E-score
1,ACTCACTG,0.374
2,GTCAGTCA,0.451
3,GCCCCCAC,-0.265
4,CGATCACC,-0.0685
5,AAGAAACG,-0.028
6,ACTGTTGC,-0.0887
7,CGTCAACC,-0.225
8,ATCGAGTC,0.389
9,TGACTTAA,0.435
10,CCTTCGGC,-0.197
11,GGTCTTAC,0.131
12,TACTAAGA,0.113
13,ACTGACCA,-0.0902
14,CCTCATGC,-0.144
15,AATGACAG,-0.045
16,GACTACCA,0.413
17,ACGCACAG,-0.247
18,AGAGGTGC,-0.25
19,CTTGGGAA,0.0531
20,ATGAGTAG,0.308
21,CACCGCAA,-0.0119
22,CTAATCAC,0.393
23,AGAGACTC,0.386
24,AGCCCAAA,0.141
25,GGGACACA,0.0557

row,Sequence,PBM E-score
1,AATGATAA,0.0741
2,ACGGAGTG,-0.215
3,AATAGTCT,0.297
4,CCGAATCA,0.348
5,CGGCAAAA,-0.235
6,AACAACAT,-0.0999
7,AAAGTGAC,0.305
8,CACGAGTG,-0.125
9,AGTCAAGA,0.414
10,ACGCGACG,-0.164
11,ATCACAGG,0.166
12,ACTTATCG,0.0591
13,GAAGACTC,0.446
14,TACTAGCA,0.0217
15,AGAGAGTG,-0.104
16,AAGAGCGC,0.0664
17,AAAAGAAC,-0.144
18,CCTGACTA,0.461
19,GACCGAAC,-0.059
20,AGACTACT,0.376
21,GAGTCGTA,0.453
22,GGGTGGGA,-0.139
23,GGAAGTCA,0.426
24,GCAAGTCA,0.361
25,GTTACTTA,0.163

row,Sequence,PBM E-score
1,GGTCGCTA,-0.197
2,CTCTTTGC,-0.0733
3,ATTGAGTC,0.479
4,CATCACCC,-0.0525
5,GAGCACAA,0.0121
6,AAGTCACC,0.447
7,AGAACACA,0.0627
8,ACTTAGTG,0.198
9,ACTCAATG,0.302
10,CGGTTGAC,0.0774
11,AATCAACT,0.314
12,ACAAGTCT,0.0793
13,ACAGACTA,0.0746
14,CTAAGGTA,0.105
15,ACGAAGGG,-0.192
16,AAGTCAGA,0.341
17,CTCCGTGC,-0.156
18,CGGTAGAG,-0.118
19,AGACTCTC,0.334
20,ACTCATGC,0.378
21,CACCTACG,0.0159
22,GCCAATAC,-0.222
23,GAACCGTC,-0.209
24,CTAGGTAC,0.0158
25,CTGAGTAC,0.291

row,Sequence,PBM E-score
1,AAACACTG,0.0608
2,GACCTTTA,-0.0143
3,ATCAAATC,0.21
4,TAGCTCCA,-0.0907
5,ATTAGAAT,0.186
6,AGGGCTGC,-0.346
7,ACTACTCA,0.344
8,CCCATGCC,-0.231
9,CCACTCAC,-0.0373
10,GCAATGCC,-0.31
11,ACTGTCAA,-0.0537
12,CGTTGCGC,-0.22
13,GTTAGTGA,0.171
14,GGAGACAA,-0.173
15,AATCATTC,0.417
16,ATAAAAAA,0.112
17,TGCCCCAA,0.0126
18,GACTATCC,0.404
19,CCTCATCG,-0.207
20,GATAGTCA,0.476
21,ATAGTAAT,0.291
22,GTAAGTAA,0.0006
23,ACTCACCG,0.384
24,AGAATCAA,0.243
25,AGGACTGC,0.13

row,Sequence,PBM E-score
1,TCCCCCGA,-0.176
2,TAACAGTA,-0.019
3,ACGATTCG,0.0252
4,CCGGGTGA,0.176
5,CTACTGAG,0.157
6,CGTTCCAC,-0.25
7,CGTCGCAG,-0.031
8,TACTAACA,0.0931
9,AATAGGAG,-0.113
10,CATGAGCC,0.247
11,CTCCCGAG,0.0821
12,TGCCAGCA,-0.0413
13,CGGATTCA,0.194
14,CCTTAGAC,0.063
15,ATAAAACC,0.0678
16,AAATGAGT,0.427
17,CAATGGTC,0.183
18,AATTGACT,0.391
19,AGATCTCA,0.0373
20,CAGGAGTA,0.0894
21,GCGGCGAA,-0.17
22,CGGTAGGC,-0.178
23,TATTCAAA,0.135
24,GTTAATTA,0.0895
25,TGGCTAAA,0.306

row,Sequence,PBM E-score
1,AATCGTAT,0.118
2,ATTCGTCG,0.0523
3,CACAGATA,-0.0649
4,ATTGATTA,0.286
5,CGTGAGTA,0.323
6,TGATTCCA,0.398
7,ACATAGTC,0.386
8,CAAGAGTA,0.106
9,AGTCAGGC,0.449
10,GTGGCAAC,-0.295
11,CGCGGACC,-0.262
12,ATGAGTCC,0.442
13,ACTCAGAT,0.339
14,CTGACTGC,0.348
15,ACGACGAA,0.139
16,TAATTCAA,0.14
17,AGTCAGAA,0.434
18,CGGGAGTC,0.413
19,GACTCTGC,0.376
20,GACGTCGA,-0.14
21,AGAGACAA,-0.175
22,AATGCACA,-0.0113
23,TCTCGAAA,0.0754
24,CAGGCGGC,0.0353
25,CACAGTCC,0.132

row,Sequence,PBM E-score
1,ATTAATCA,0.441
2,ACTCATAA,0.375
3,GACTCAGA,0.458
4,GTAGCCAA,-0.0169
5,ACGCTGTA,-0.00895
6,ATAGGATG,0.0522
7,CGATTACA,0.101
8,GCTAATCC,-0.145
9,ATCGACAG,-0.109
10,CGATGTAC,-0.0701
11,ACTCAGGG,0.311
12,CTATCCCA,-0.208
13,ATTTTCAG,-0.135
14,CCAACAAA,-0.069
15,GTCACCAC,0.29
16,AGACTCCC,0.32
17,CCGAGGAC,-0.0294
18,AGCGACGG,-0.139
19,ATGGAGTA,0.182
20,CAGTAACA,0.0175
21,TCTGGACA,-0.266
22,CGGGGCAG,-0.052
23,CATTTTGC,-0.0161
24,CAGTCAGA,0.361
25,TCGACCAA,-0.188

row,Sequence,PBM E-score
1,CTCGAGTA,0.109
2,CTGAGTTC,0.104
3,ATAATCAC,0.385
4,ACTACGAC,0.302
5,GGATTCAA,0.18
6,GCTCATTA,-0.044
7,GATCATCC,0.171
8,CCAAGCTC,-0.22
9,AGGAATCC,-0.0672
10,GTTAGTCA,0.49
11,AGGTAACG,-0.0878
12,TAATCCGA,0.205
13,TAAAGTAA,0.049
14,CACTATAC,-0.184
15,ACACGACA,0.106
16,CTTCCGCC,-0.183
17,CATCATCC,0.0788
18,ACGATTGA,0.216
19,GGCGACTA,0.402
20,AGTCAGAT,0.427
21,CATAGTCC,0.304
22,CGCGCCCC,-0.271
23,ATTCACTG,0.138
24,GACTCTAC,0.38
